Source: PubChem BioAssay (NCI)
The panel holds about 83,000 compounds, 20% with a hit somewhere; the sample as a whole holds those more often.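 The endpoint reported here, percent growth, reads 100 for growth as untreated, 0 for no net growth and -100 for all cells dead.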 Unmarked numbers belong to inactive results. Calls of active or inactive are those of the source. How the source made its calls: active means growth percent below 10; inactive means the rest.

Test system: HL-60(TB) leukemia
Assay: NCI-60 one-dose screen, 48 h (100 = growth as untreated, 0 = no growth, -100 = all killed)
Conditions: 10 µM unless noted

Row | Compound | growth
1 | O=C1[C@H]2Cc3c([nH]c4ccccc34)[C@@H](c3c(Cl)cccc3Cl)N2C(=O)CN1C1CCN(CC2CCCCC2)CC1 | 35.4%
2 | COc1ccc(Cn2cc3c(c2-c2cc(OC)c(OC)c(OC)c2)CCc2c(CN4CCCC4)noc2-3)cc1 | 3.57% (active)
3 | CCN(CC)c1ccc(/C=N/NC(=O)c2ccc(S(N)(=O)=O)cc2)cc1 | 2.37% (active)
4 | Cc1csc(/N=C(N)/N=C(\N)c2cccc(Br)c2)n1 | 91.3%
5 | CCOC(=O)c1c(Nc2ccccc2)nn2c(-c3ccco3)c(C#N)cnc12 | 110%
6 | Cc1ccc(-n2cc(/C=C/C(=O)c3ccc(O)cc3)c(-c3ccc(S(C)(=O)=O)cc3)n2)cc1 | 27.5%
7 | C(=C(\C1=NCCN1)n1cnc2ccccc21)/c1cccc2ccccc12 | 71.6%
8 | CC1=C(C)C(=O)C(Nc2ccc3c(c2)OCO3)=C(Br)C1=O | 44.2%
9 | CCOC(=O)C1=C(C)N=C2Sc3ccccc3N2C1c1ccccc1 (stereo unspecified) | 61.9%
10 | CC(C)(O)c1cncc(-c2ccc3ncnc(NCc4ccccc4)c3c2)c1 | 105%
11 | C#Cc1nc(C2=C(C)C(=O)/C(=N/OC(C)=O)C2)cs1 | 20.4%
12 | COc1ccc(C(=O)CSc2nc3c(c(Nc4ccc(S(N)(=O)=O)cc4)n2)CCCC3)cc1 | 101%
13 | O=C(O)c1ccc(-n2cc(CNc3ccc(Cl)cc3)c(-c3ccc(F)cc3)n2)cc1 | 111%
14 | CC1=N[C@@H]2CN(C(=O)OC(C)(C)C)C[C@@H]2n2c1cc1ccccc1c2=O | 99.9%
15 | CS(=O)(=O)c1ccc(-c2nc3ccccn3c2/C=N/Nc2nc(-c3ccc(Cl)cc3)cs2)cc1 | 99.2%
16 | Cc1sc2nc(NCc3ccccc3Cl)[nH]c(=O)c2c1C | 75.1%
17 | COc1c([C@@H](CC(C)C)OC(C)=O)ccc2c1C(=O)OCc1cc(C)cc(O)c1O2 | 63.7%
18 | Cc1ccc(C(=O)Nc2ccc(CNCCN3CCNCC3)c(C(F)(F)F)c2)cc1C#Cc1cnc2cccnn12 | -54.7% (active)
19 | ClC(Cl)c1nc(-c2ccco2)n2nc(-c3ccccc3)cc2n1 | -24.4% (active)
20 | CN1CCN(c2ccc(Nc3nc(NCCCNS(=O)(=O)c4cccc(F)c4)c4sccc4n3)cc2)CC1 | -48.7% (active)
21 | COc1cc(/C=C/C(=O)c2ccc(N3CCN(C)CC3)cc2)ccc1F | 50%
22 | Cn1c2ccc(Br)cc2c2c3c(c4c5cc(F)ccc5oc4c21)C(=O)N(O)C3=O | 99.6%
23 | COc1ccc(/C=N/Nc2ccnc3cc(Cl)ccc23)cc1Cl | -37.5% (active)
24 | CCCCCc1ccc(S(=O)(=O)Nc2cccc(-c3csc(NC(=O)CCCCCN4CCN(CCO)CC4)n3)c2)cc1 | 63.4%
25 | O=C1Nc2ccc(Br)cc2/C1=N\c1nnc(-c2ccc(Cl)cc2)o1 | 11.1%
26 | CCN1C(=O)N(CC)C2C1NN=C1SC(c3ccccc3)=CC(=O)N12 (stereo unspecified) | -2.48% (active)

Row | Compound | growth
27 | CCOP(=O)(OCC)OC[C@]12CCC(C)(C)CC1C1=CC[C@@H]3[C@@]4(C)CCCNC(C)(C)[C@@H]4CC[C@@]3(C)[C@]1(C)CC2 (stereo partly specified) | 34.7%
28 | O=C(CSc1nc2ccccc2c(=O)n1-c1ccccc1)Nc1cccc(C(=O)/C=C/c2ccccc2)c1 | 99.1%
29 | CNC(=O)c1cc(-c2ccc(NC(=O)Nc3ccc(N4CCN(C)CC4)c(C(F)(F)F)c3)cc2)nc2cccnc12 | -16.4% (active)
30 | CC(=O)C1=C(C)NC(NNC(N)=S)=NC1c1ccccc1 (stereo unspecified) | 148%
31 | CCN(CC)c1ccc(/C=N/NC(=O)c2ccc(NS(C)(=O)=O)cc2)c(O)c1 | 0.843% (active)
32 | COc1cc(/C=N/n2cnc3oc(-c4ccccc4)cc3c2=N)cc(CN2CCOCC2)c1O | 88.9%
33 | CN(C)S(=O)(=O)c1ccc(-c2nc(C(Cl)Cl)nc3cc(-c4ccccc4)nn23)cc1 | 71.1%
34 | Nc1nc(-c2cccc([N+](=O)[O-])c2)c(N=Nc2ccc(Br)cc2)s1 | 100%
35 | COC(=O)c1cccc(NC2=C(Cl)C(=O)c3nc(C)ccc3C2=O)c1 | 24.3%
36 | NC(=O)c1cccc(-n2ccc3cc(NC(=O)Nc4ccc(N5CCOCC5)c(C(F)(F)F)c4)ccc32)n1 | -52.2% (active)
37 | CCCCCCNC(=O)Oc1ccc(/C(=C(\C)c2ccc(OC)cc2)c2ccc(OCCN(C)C)cc2)cc1 | 56.3%
38 | C#Cc1nc(C2=C(C)C(OC(C)=O)/C(=N/OC(C)=O)C2)cs1 (stereo unspecified) | -43.9% (active)
39 | CCCCOc1ccc(S(=O)(=O)N2CCN(c3nccc(N4CCOCC4)n3)CC2)cc1 | 32.4%
40 | COc1ccc(-n2c(/C=C3\C(=O)Nc4ccccc43)ccc2CO)cc1 | 92.7%
41 | O=c1c2c(O)cccc2oc2c3c(cc(O)c12)O[C@H]1OC=C[C@@H]31 | 89.7%
42 | Cn1ccnc1C(=O)/C=C/c1ccc(CNC(=O)c2ccc(Cl)cc2)cc1 | -25.5% (active)
43 | CC(C)(C)OC(=O)Nc1ccc(-c2cccc(Oc3ccc4nnc(Cl)n4n3)c2)cc1 | 64%
44 | Oc1ccc(CSc2nnc(-c3ccc(Br)cc3)n2-c2ccccc2)c2cccnc12 | 27.5%
45 | O=C(NNc1nc2cc(F)ccc2n2cncc12)c1cnccn1 | 10.8%
46 | Cc1ccc2c(n1)C(=O)C(Cl)=C(Nc1ccc(C(F)(F)F)cc1)C2=O | 35.8%
47 | O=C1[C@H]2Cc3c([nH]c4ccccc34)[C@H](c3ccc(Br)cc3)N2C(=O)CN1C1CCN(CC2CCCCC2)CC1 | 56.9%
48 | CC(C)c1ccc(NCc2cn(-c3ccc(C(=O)O)cc3)nc2-c2cc(C(F)(F)F)cc(C(F)(F)F)c2)cc1 | 83.1%
49 | COc1ccccc1/C=C/C=N/NC1=NC2C(S1)N(C)C(=O)N2c1ccccc1 (stereo unspecified) | -25.7% (active)
50 | Nc1ncc(-c2ccc3ncnc(N4CCc5cc(F)c(Cl)cc54)c3c2)cc1CO | -23.4% (active)
51 | CCc1ccc(NC(=O)N[C@@H](Cc2cc(F)cc(F)c2)C(=O)N[C@@H]2C(=O)N3CCC[C@H]3C(=O)N3CCO[C@H](C)[C@H]3C(=O)N[C@@H](CO)C(=O)N3C[C@H](C)C[C@H]3C(=O)O[C@H]2C)c(F)c1 | 15.4%
52 | CS(=O)(=O)Nc1cc(-c2ccc3ncc(C#N)c(Nc4cccc(Cl)c4F)c3c2)cnc1Cl | 0.143% (active)

Row | Compound | growth
53 | O=S(=O)(NCCCNc1nccc(-c2[nH]c(-c3ccccc3)nc2-c2ccc(F)c(O)c2)n1)c1ccccc1 | 90.6%
54 | CN1CCN(Cc2ccc(NC(=O)c3cncc(C#Cc4cnc5ccc(NC6CCOCC6)nn45)c3)cc2C(F)(F)F)CC1 | -45.2% (active)
55 | O=C(O)CNS(=O)(=O)c1ccc(Oc2ccc(S(=O)(=O)NCC(=O)O)cc2)cc1 | 91%
56 | CCCC(=O)NC(c1ccc2c(c1)OC(F)(F)O2)c1cc(C)c2cccnc2c1O (stereo unspecified) | -4.8% (active)
57 | Cn1c2ccccc2c2c3c(c4c5ccc(Br)cc5oc4c21)C(=O)N(O)C3=O | 73%
58 | C/C(=C(/c1ccc(O)cc1)c1ccc(OCCN(C)C)cc1)c1ccc(Cl)cc1 | 21.8%
59 | C#CCOc1ccccc1C(OC(=O)c1ccccc1)C(=O)NC(C)(C)C(C)(C)C (stereo unspecified) | 95.1%
60 | O=C(/C=C/c1ccccc1Cl)Nc1ncc(Cc2cc(Cl)ccc2Cl)s1 | 3.08% (active)
61 | COc1cc(-c2nc(SCCC(C)C)nc(NNC(=O)c3ccncc3)c2C#N)cc(OC)c1OC | 116%
62 | CCNC(=O)N1CCc2cc(OC)c(OCCc3ccc(OC)nc3)cc2C1c1ccc(OC)cc1C (stereo unspecified) | 11.5%
63 | COc1cc(-c2nc(-c3ccccc3)[nH]c2-c2ccnc(NCCCNS(=O)(=O)c3ccc(C)cc3)n2)ccc1F | 93.4%
64 | CC(C)(C)c1ccc(C(=O)Nc2sc3c(c2C(N)=O)CCC(O)C3)cc1 (stereo unspecified) | 37.2%
65 | CCN(CC)CCOc1ccc(C(=C(C)Cc2ccc(OC)cc2)c2ccc(OCCN(CC)CC)cc2)cc1 | -42.3% (active)
66 | COc1cc2oc(-c3cccc(NC(=O)[C@@H](N)C(C)C)c3)cc(=O)c2c(OC)c1OC | 105%
67 | CCOP(=O)(OCC)OC[C@]12CC[C@@H](C)[C@H](C)C1C1=CC[C@@H]3[C@@]4(C)CCCNC(C)(C)[C@@H]4CC[C@@]3(C)[C@]1(C)CC2 (stereo partly specified) | -67.7% (active)
68 | COc1cc(C2CC(c3ccc(Nc4nc(NCCO)nc(Nc5ccc(Cl)cc5)n4)cc3)=Nc3c(N)nc(N)nc3N2)cc(OC)c1OC (stereo unspecified) | 25%
69 | CC1(COc2ccc3ncc(C#Cc4cncc(C(=O)Nc5cc(C(C)(C)C)on5)c4)n3n2)COC1 | 23%
70 | C=C(C=O)[C@@H]1CC[C@]2(COC(C)=O)CC[C@]3(C)C(CC[C@@H]4[C@@]5(C)CC[C@H](OC(C)=O)C(C)(C)[C@@H]5CC[C@]43C)[C@@H]12 (stereo partly specified) | -10.9% (active)
71 | COc1ccc(/C=N/N=C(/c2ccccc2)c2ccc3nc(-c4ccc(Cl)cc4)[nH]c3c2)cc1 | 67.2%
72 | C=CCn1c(SCC(=O)c2ccccc2)nnc1-c1c[nH]c2ccccc12 | 95.6%
73 | COc1ccc(NC(=O)Nc2ccc3c(ccn3C(=O)c3cccc(F)c3)c2)cc1 | 85.2%
74 | Oc1ccc(CSc2nnc(-c3ccccc3)n2-c2ccccc2)c2cccnc12 | 7.9% (active)
75 | CCOC(=O)c1sc(NCC(=O)Nc2cccc([N+](=O)[O-])c2)c(C(=O)OCC)c1C | 0.979% (active)
76 | COc1ccc(NC2=C(Br)C(=O)C(C)=C(C)C2=O)cc1OC | -34.6% (active)
